Compound activity as filed in PubChem BioAssay.
Mtb hypoxia inh: reduces hypoxia-regulated biosensor signal in M. tuberculosis | M. tuberculosis hypoxia-regulated fluorescent reporter, fluorescence | fluorescence inhibition, % (no concentration beside the values) | 0.1% of 300,000 active; in the data active means fluorescence inhibition mostly above about 23%, no sharp cut-off; inactive means mostly below about 17%
BioA inh: BioA (M. tuberculosis) enzyme inhibition; purified M. tuberculosis BioA enzyme, plate reader; inhibition, % at 9.99 µM; 0.096% of 360,000 active; AID 602481; in the data active means inhibition above about 40%; inconclusive means no clear call, values can overlap the other calls
Mtb FBA inh: inhibitors of M. tuberculosis fructose-bisphosphate aldolase; P9WQA3; purified M. tuberculosis FBA, fluorescence read-out; inhibition, % at 1 µM; 2.3% of 360,000 active; AID 588726; in the data active means inhibition above about 27%;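 further: 0% = vehicle and 100% = reference inhibitor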
Target sequence (P9WQA3 whole entry, looked up): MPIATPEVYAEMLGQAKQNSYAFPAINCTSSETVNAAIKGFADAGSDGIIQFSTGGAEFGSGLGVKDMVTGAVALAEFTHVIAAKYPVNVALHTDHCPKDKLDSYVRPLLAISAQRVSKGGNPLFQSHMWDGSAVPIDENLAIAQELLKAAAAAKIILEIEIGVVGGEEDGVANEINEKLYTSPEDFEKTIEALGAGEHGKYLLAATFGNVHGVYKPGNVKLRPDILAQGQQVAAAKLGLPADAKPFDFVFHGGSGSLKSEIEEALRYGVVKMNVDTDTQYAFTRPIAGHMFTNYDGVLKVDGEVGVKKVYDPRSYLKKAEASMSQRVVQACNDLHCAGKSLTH
FadD28 FP inh: blocks FadD28 binding to the bisubstrate probe. fluorescence polarization. inhibition, % at 12.5 µM. 0.22% of 360,000 active; in the data active means inhibition above about 8.5%, passing the limit was not always enough; inconclusive means no clear call, values can overlap the other calls
GDH-TPI inh: counter-screen for M. tuberculosis FBA inhibitors: GDH-TPI coupled enzymes. GDH-TPI coupled enzyme counterscreen, NADH absorbance. inhibition, % at 4.8 µM. 1.2% of 360,000 active; in the data active means inhibition above about 30%;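 further: 0% = DMSO wells and 100% = wells lacking the enzyme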
An asterisk follows results filed as active; ? = inconclusive; . = no result shown; + = active, no number. Rows were chosen to be rich in hits. Some 2.9% of all compounds tested hit in one or more screens of this group.

SMILES	Mtb hypoxia inh	BioA inh	Mtb FBA inh	FadD28 FP inh	GDH-TPI inh
C[C@H](CO)N1C[C@H](C)[C@H](CN(C)C(=O)CN(C)C)Oc2cc(C#Cc3ccc(F)cc3)ccc2S1(=O)=O	.	3	.	.	.
COc1cccc(NC(=O)Cn2c(=O)oc3cc(S(=O)(=O)N4CCCC4)ccc32)c1	-12	4	3	24*	-5
C=CCn1c(=O)c2c(nc(-c3ccc(S(=O)(=O)O)cc3)n2C)n(C)c1=O	7	0	+	-3	3
CN(C)c1ccc(/C=C2\C(=O)NC(=O)N(CCc3ccc(F)cc3)C2=O)cc1	6	-2	1	25*	47*
CCC(=O)c1ccc(N2CCN(C(=O)c3cccs3)CC2)c(F)c1	.	18	2	-1	32*
COc1ccc(-c2oc3cccnc3c2-c2ccc(OC)nc2)cc1	5	-5	139*	-3	8
S=c1[nH]cnc2sc(-c3ccccc3)cc12	.	.	-3	-1	52*
Cc1c(C)c2c(OCC(=O)N[C@@H](CC(C)C)C(=O)O)cc3c(c2oc1=O)CCC(C)(C)O3	-5	-3	+	-1	18
CC(C)C1S/C(=N/N=C/c2ccco2)NC1=O (stereo not given)	.	0	-4	-4	57*
CC(=O)c1ccc(N2CCN(C(=O)C3(S(=O)(=O)c4ccc(Cl)cc4)CC3)CC2)cc1	3	3	3	-2	34*
O=C(Nc1ccc2c(c1)OCCO2)N1CCN(Cc2ccccc2)CC1	10	6	1	0	32*
Cc1cc2ccccc2c(=O)n1CC(=O)NCc1ccco1	1	0	4	2	6
CC1C2(C)OC(=N)C(C#N)(C(C)O2)C1(C#N)C#N (stereo not given)	-3	.	128*	6	13
Cc1ccc(C2N=C(N)Nc3nc4ccccc4n32)cc1 (stereo not given)	13	-2	2	-1	-1
CN1CCN(C(=O)c2cc3ccccc3oc2=O)CC1	.	8	2	0	2
CCOc1cc(/C=C/c2cc(C(=O)O)c3ccccc3n2)ccc1OC	.	.	1	0	7
C=CCn1cc(C(=O)OC)c(=O)c2cc(S(=O)(=O)N3CCC(C)CC3)ccc21	4	3	2	0	32*
O=C(Nc1nc2ccc(S(=O)(=O)N3CCCC3)cc2s1)c1ccco1	-6	.	20	1	39*
CC(=O)ON=Cc1c(NCc2ccccc2)nc2c(C)cccn2c1=O	12	.	.	.	.
O=c1c2ccccc2[nH]c2ccccc12	.	0	139*	0	4
CCOc1cc(/C=C2\NC(=O)NC2=O)cc([N+](=O)[O-])c1O	16	3	-4	2	32*
O=c1oc2ccccc2c2oc3cc(O)c(O)cc3c12	7	.	-1	-1	21
N#C/C(=C\c1coc2ccc(O)cc2c1=O)C(=O)Nc1nc2ccccc2s1	7	-31	16	29*	20
COc1ccc(CNC(=O)C2CCN(S(=O)(=O)c3c(C)noc3/C=C/N(C)C)CC2)cc1	-6	-3	9	2	45*
CC1CCCC(C)N1C(=O)COC(=O)c1cccnc1Cl (stereo not given)	34*	-2	1	-1	7
SMILES	Mtb hypoxia inh	BioA inh	Mtb FBA inh	FadD28 FP inh	GDH-TPI inh
O=C(O)c1ccc2nc(-c3ccco3)c(-c3ccco3)nc2c1	5	-1	-2	13*	15
COc1ccc(-c2cc(C(=O)NCCCN3CCOCC3)c3ccccc3n2)cc1OC	6	.	8	0	17
O=C(O)Cc1ccc(Nc2cnn(C34CC5CC(CC(CC(=O)O)(C5)C3)C4)c(=O)c2Cl)cc1	-5	-1	0	-1	51*
C[C@@H]1CN([C@@H](C)CO)C(=O)Cc2cc(NC(=O)Cc3ccccc3)ccc2O[C@@H]1CN(C)C(=O)NC1CCCCC1	.	2	.	.	.
COc1cc(C=NNC(=O)c2ccccc2)ccc1O	2	.	.	.	.
CC(=O)N1N=C(c2ccccc2)OC12CCCC2	13	.	0	0	-2
O=C(C[C@H]1C[C@@H]2c3cc(NC(=O)Nc4ccc(C(F)(F)F)cc4)ccc3O[C@@H]2[C@@H](CO)O1)NC1CCCCC1	.	0	.	.	.
Cc1cccc2nc(-c3ccco3)c(Nc3ccccc3)n12	8	-2	121*	-2	13
Cc1c(CCCl)c(Cl)n2c(nc3ccccc32)c1C#N	.	.	3	-5	0
C[C@H](CO)N1C[C@H](C)[C@@H](CN(C)C(=O)CN(C)C)Oc2cc(-c3ccc(C#N)cc3)ccc2S1(=O)=O	.	-3	.	.	.
CC(CC(=O)Nc1ccc2c(c1)c(=O)n(C)n2Cc1cccc(C(F)(F)F)c1)C(F)(F)F (stereo not given)	.	-1	126*	-5	5
O=C(CCN1CCCCC1)N[C@@H]1C=C[C@H](CC(=O)N2CCC(Cc3ccccc3)CC2)O[C@H]1CO	.	3	.	.	.
C[C@@H]1CCCCO[C@@H](CN(C)C(=O)Nc2ccccc2)[C@@H](C)CN([C@@H](C)CO)C(=O)c2cc(NC(=O)NC3CCCCC3)ccc2O1	.	-2	.	.	.
CC(=O)C(=Nc1ccc(Cl)cc1Cl)NNc1cccc(Cl)c1	.	.	1	0	31*
Cc1cc(N/N=C/c2ccccc2O)nc(N2CCOCC2)n1	.	.	4	3	64*
COc1ccc(C=C2C(=O)OC(C)(C)OC2=O)cc1OC	.	-1	5	-1	8
CCCc1nnc(NC(=O)C(=O)NCCN(CC)CC)s1	-1	.	-1	-1	3
O=C(NCc1ccc(Cl)cc1)c1ccccc1CCc1ccccc1	2	-2	4	-2	6
COc1ccc(Cn2c(N)c(C#N)c3nc4ccccc4nc32)cc1OC	.	0	15	-2	24
C=CCn1c(=O)c2c(nc3n2CCN3c2cccc(Cl)c2C)n(C)c1=O	4	4	-1	-2	11
C=CCN(CC=C)c1nc2ccccc2nc1C(C#N)C(=O)OCCOC (stereo not given)	.	-1	57*	-3	-6
Cc1cccc2cc3ccccc3nc12	12	.	14	-1	8
C[C@H]1CN([C@@H](C)CO)C(=O)c2cc(C#CC3CCCCC3)cnc2O[C@@H]1CN(C)C(=O)c1ccncc1	.	-1	.	.	.
C[C@H](CO)N1C[C@H](C)[C@@H](CN(C)Cc2ccc3c(c2)OCO3)OCCCC[C@H](C)Oc2ccc(NC(=O)CCC(F)(F)F)cc2C1=O	.	3	.	.	.
CC(C)NC(=O)NC(=O)CSc1nnc(COc2ccccc2F)n1C(C)C1CC2CCC1C2 (stereo not given)	4	-1	2	-2	-2
COCCn1c(-c2ccc(OC(F)(F)C(F)C(F)(F)F)cc2)nc2c1c(=O)[nH]c(=O)n2CC(C)C (stereo not given)	-2	.	12	3	-7
Cc1noc(C)c1NC(=O)Nc1cccc2c1O[C@H](CN(C)C(=O)Nc1ccccc1)[C@H](C)CN([C@H](C)CO)C2=O	.	4	.	.	.
O=C(CN1CCN(Cc2ccccc2)CC1)NN=C/C=C/c1ccccc1[N+](=O)[O-]	5	.	.	.	.
CO[C@@H]1CN(C)C(=O)c2cc(NC(C)=O)ccc2OC[C@@H](C)N(Cc2cccnc2)C[C@@H]1C	.	1	.	.	.
